Compound activity: PubChem, National Center for Advancing Translational Sciences (NCATS)
ALOX12 inh: ALOX12 (human) lipoxygenase inhibition; hit rate 1.1% among 580,000; P18054; Potency, µM (doses to about 108 µM), most hits filed as inhibitors; purified 12hLO, xylenol orange hydroperoxide absorbance
Target sequence (P18054 whole entry, looked up): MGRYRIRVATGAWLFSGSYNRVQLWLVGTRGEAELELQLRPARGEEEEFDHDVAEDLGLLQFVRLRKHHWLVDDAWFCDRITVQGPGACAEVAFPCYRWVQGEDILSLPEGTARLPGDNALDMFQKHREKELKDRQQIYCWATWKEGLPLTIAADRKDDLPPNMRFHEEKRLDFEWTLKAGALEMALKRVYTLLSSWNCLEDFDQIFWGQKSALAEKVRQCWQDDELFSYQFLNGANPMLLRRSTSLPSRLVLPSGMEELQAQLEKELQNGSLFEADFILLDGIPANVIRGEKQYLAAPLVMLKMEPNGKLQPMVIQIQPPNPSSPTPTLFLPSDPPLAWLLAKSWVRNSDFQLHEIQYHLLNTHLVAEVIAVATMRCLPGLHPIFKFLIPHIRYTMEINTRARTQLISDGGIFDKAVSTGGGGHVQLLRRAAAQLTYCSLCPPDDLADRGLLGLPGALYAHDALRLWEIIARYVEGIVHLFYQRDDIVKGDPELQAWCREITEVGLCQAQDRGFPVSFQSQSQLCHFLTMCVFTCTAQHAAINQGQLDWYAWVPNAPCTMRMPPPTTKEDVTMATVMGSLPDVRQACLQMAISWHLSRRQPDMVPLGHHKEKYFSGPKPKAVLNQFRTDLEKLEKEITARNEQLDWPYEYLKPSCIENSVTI
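Hydroperoxide product was detected by ferrous iron/xylenol orange as the 573 to 405 nm absorbance ratio. Arachidonic acid at 40 uM (final) was turned over for 30 min at room temperature by 150 nM human 12hLO, pH 7.0 Hepes buffer, after 15 min compound preincubation.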
HT1080 IDH1KD tx: HT-1080 IDH1 knockdown cell toxicity (counter line); HT-1080 IDH1 knockdown viability, ATP luminescence, 48 h; hit rate 2% among 360,000; Potency, µM (titrated, usually from 46.1 µM), actives largely listed as cytotoxic
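Knockdown cells (IDH1KD HT-1080) received compounds 2 h after plating at 750 cells/well and were kept 48 h at 37 °C in 5% FBS RPMI. A CellTiter-Glo luminescence read gave % activity for curve fitting.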
IL1B secr inh: inflammasome signaling inhibition, IL-1 beta readout. THP-1 LPS/ATP IL-1B secretion, AlphaLISA, 16 h; stronger effect = lower value. activity change, % at 57.5 µM. hit rate 4.7% among 360,000. AID 743279; in the data active = activity change below about -50%; inconclusive = mostly about -30% to -49%
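Secreted IL-1B measured by AlphaLISA bead assay after 16 h compound exposure of THP-1 cells; compounds (final up to 57.5 uM) added 1 h before LPS (250 ng/mL) and ATP (1.25 mM) stimulation; lower signal means less secretion.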
HT1080-NT tox: kills 2HG-producing HT-1080-NT fibrosarcoma cells. HT-1080-NT fibrosarcoma viability, CellTiter-Glo ATP luminescence, 48 h. Potency, µM (top dose mostly 46.1 µM), most hits filed as cytotoxic. hit rate 1.6% among 360,000. AID 686970;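 note: NT is the 2HG producing partner of a matched IDH1 knockdown line; nearly all actives have a fitted effect of over 55% in size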
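Read-out is CellTiter-Glo luminescence after 10 minutes at room temperature, following 48 hours' compound treatment of HT-1080-NT cells (750 cells/well, RPMI, 5% FBS, 37 degrees C).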
TDP1 cell noCPT: qHTS for Inhibitors of human tyrosyl-DNA phosphodiesterase 1 (TDP1): qHTS in cells in absence of CPT. AID 686978, 2013. hit rate 15% among 420,000. Potency, µM (highest dose often 46.2 µM), usual class: inhibitors. DT40 Tdp1-/- hTDP1 cells, no CPT, ATP luminescence, 48 h; note: nearly all actives have a fitted effect of over 55% in size
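Growth kinetics read by CellTiter-Glo luminescence after ≥48 hr at 37 °C. Cells: DT40 Tdp1-/- stably carrying human TDP1, 400 per well, compound exposure in the absence of CPT (DMSO vehicle).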
DT40 TDP1 CPT: DT40-hTDP1 cell growth loss with CPT; chicken DT40 Tdp1-/-;hTDP1 cells + 20 nM CPT, ATP luminescence, 48 h; Potency, µM (highest dose often 46.2 µM), most hits filed as inhibitors; hit rate 12% among 420,000; note: nearly all actives have a fitted effect of over 55% in size
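Chicken DT40 Tdp1-/- cells complemented with human TDP1, 400 cells/well, exposed to compounds plus 20 nM camptothecin for at least 48 h at 37 C; viability read as ATP content by CellTiter-Glo luminescence.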
Of the large screens only hits and unclear results are named; the others gave an inactive call. This excerpt belongs to a sample that is enriched for hits. Unless noted, calls come from the whole dose curve; as a rule, active = well fitted curve in the direction sought with a large enough effect; inconclusive = small, poorly fitted or top-dose-only effect, or another doubt; inactive = no such curve, though single readings can be large; an effect the other way counts as inactive or inconclusive.

O=C(CN1CCN(S(=O)(=O)c2ccc(Cl)cc2)CC1)Nc1ccc2c(c1)OCO2	TDP1 cell noCPT 29µM, DT40 TDP1 CPT inconclusive
COc1nc(C#N)nc(N2CCCC2)n1	TDP1 cell noCPT 15.8µM, DT40 TDP1 CPT inconclusive (no result: ALOX12 inh, HT1080 IDH1KD tx, IL1B secr inh, HT1080-NT tox)
CCN1C(=O)C2CC3(CCN(C(=O)Cn4c(=O)oc5ccccc54)CC3)CN2C1=O (stereo unspecified)	none (no result: HT1080 IDH1KD tx, IL1B secr inh, HT1080-NT tox, TDP1 cell noCPT, DT40 TDP1 CPT)
CN(C(=O)COC(=O)c1ccc2c(=O)n3c(nc2c1)CCC3)C1CCS(=O)(=O)C1 (stereo unspecified)	IL1B secr inh -69.7
Cc1cccc(-c2ocnc2C(=O)Nc2cc(C)ccc2C)c1	none (no result: HT1080 IDH1KD tx, IL1B secr inh, HT1080-NT tox, TDP1 cell noCPT, DT40 TDP1 CPT)
O=C(c1cc2ccccc2o1)n1nnc2ccccc21	none
Oc1ccc2ccccc2c1/C=N/Nc1nnc(-c2ncc[nH]2)c2ccccc12	ALOX12 inh inconclusive, HT1080 IDH1KD tx 5.2µM, HT1080-NT tox 5.8µM, TDP1 cell noCPT 5.2µM, DT40 TDP1 CPT 5.2µM
CCOc1ccc(-c2cc(C(=O)N3CCOCC3)c3ccccc3n2)cc1	none (no result: HT1080 IDH1KD tx, IL1B secr inh, HT1080-NT tox, TDP1 cell noCPT, DT40 TDP1 CPT)
COc1ccc(SCC(=O)c2ccc(O)cc2O)cc1	ALOX12 inh 40µM (no result: HT1080 IDH1KD tx, IL1B secr inh, HT1080-NT tox, TDP1 cell noCPT, DT40 TDP1 CPT)
COc1ccc(C(=O)N2CCc3ccc(NC(=O)c4ccccn4)cc3C2)cc1F	HT1080 IDH1KD tx inconclusive, TDP1 cell noCPT 23µM, DT40 TDP1 CPT 21µM
COCC(C)NC(=O)CCC1CCCO1 (stereo unspecified)	none (no result: HT1080 IDH1KD tx, IL1B secr inh, HT1080-NT tox, TDP1 cell noCPT, DT40 TDP1 CPT)
Cc1cnc(CN2CCC3(CCC(=O)N(CCCO)C3)CC2)[nH]1	none (no result: HT1080 IDH1KD tx, IL1B secr inh, HT1080-NT tox, TDP1 cell noCPT, DT40 TDP1 CPT)
O=C(CNC1CCCCC1)Nc1cccc(C(F)(F)F)c1	IL1B secr inh -77, HT1080-NT tox inconclusive
Cc1ccc(S(=O)(=O)N2CC=C(C(=O)NCc3ccc(F)cc3)CC2)cc1	none (no result: HT1080 IDH1KD tx, IL1B secr inh, HT1080-NT tox, TDP1 cell noCPT, DT40 TDP1 CPT)
CCCSCCCNC(=O)c1sc2nc(C)cc(C)c2c1-n1cccc1	TDP1 cell noCPT inconclusive, DT40 TDP1 CPT inconclusive (no result: HT1080 IDH1KD tx, IL1B secr inh, HT1080-NT tox)
COC(=O)[C@H](CCSC)NC(=O)c1cc2c(cn1)[nH]c1ccccc12	IL1B secr inh -80.2, TDP1 cell noCPT 7.31µM, DT40 TDP1 CPT 10.3µM (no result: ALOX12 inh)
COc1ccc(Cl)cc1N1CC(O)=C(c2nc3ccc(C)cc3[nH]2)C1=N	none (no result: HT1080 IDH1KD tx, IL1B secr inh, HT1080-NT tox, TDP1 cell noCPT, DT40 TDP1 CPT)
COc1ccc(-c2cc(-c3ccccc3)n[nH]2)c(O)c1	ALOX12 inh inconclusive, IL1B secr inh -93
COc1cc(C(=S)N2CCCC2)cc(Cl)c1OCC(=O)Nc1ccc(C)cc1C	ALOX12 inh inconclusive, TDP1 cell noCPT inconclusive, DT40 TDP1 CPT 13µM
O=[N+]([O-])c1ccc(S(=O)(=O)CC2CSc3nc4ccccc4n32)cc1 (stereo unspecified)	TDP1 cell noCPT 12µM, DT40 TDP1 CPT 13µM
CCOC(=O)C1(CCOc2ccccc2)CCN(Cc2cccc(OCCO)c2)CC1	TDP1 cell noCPT inconclusive, DT40 TDP1 CPT inconclusive
COc1ccc(C2CCCN2C(=S)Nc2ccc(C)cc2C)cc1OC (stereo unspecified)	TDP1 cell noCPT 25.9µM
COCCNC(=O)Cn1c(=O)n(Cc2ccco2)c(=O)c2ccccc21	none
Cc1ccc(-c2csc(NC(=O)C3CC(=O)N(Cc4ccco4)C3)n2)cc1 (stereo unspecified)	IL1B secr inh -64.7, TDP1 cell noCPT inconclusive, DT40 TDP1 CPT inconclusive
CCCN1C(=O)C2(c3ccccc31)c1c(oc3ccc(F)cc3c1=O)C(=O)N2CCCOC(C)C (stereo unspecified)	TDP1 cell noCPT inconclusive, DT40 TDP1 CPT 21µM (no result: HT1080 IDH1KD tx, IL1B secr inh, HT1080-NT tox)
CN1CCN(c2nc3c(c(=O)[nH]2)CCN(Cc2ccc(F)c(F)c2)CC3)CC1	none (no result: HT1080 IDH1KD tx, IL1B secr inh, HT1080-NT tox, TDP1 cell noCPT, DT40 TDP1 CPT)
